Assay outcomes deposited in PubChem by several laboratories.
PfHsp40 yeast: rescue of yeast from PfHsp40 toxicity, primary screen, S. cerevisiae, ATP luminescence; hit rate 0.68% among 340,000; growth rescue, % at 12.5 µM; S. cerevisiae expressing PfHsp40, growth rescue; AID 504582, 2011; in the data active = growth rescue above about 28%, passing the limit was not always enough; inconclusive = no clear call, values can overlap the other calls;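 also: yeast W303a lacking pdr1 and pdr3 grown in galactose medium; growth measured after three days at 30 °C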
ugtP null kill: growth inhibition of ugtP-null S. aureus, primary screen, RN4220 ugtP deletion, OD600; 16 h; growth inhibition, % (no concentration beside the values); hit rate 0.54% among 330,000; in the data active = growth inhibition above about 68%
Mtb bLac sens: beta-lactam sensitization of Mtb H37Rv, H37Rv | M. tuberculosis H37Rv growth with meropenem, percent inhibition | inhibition, % at 25 µM | hit rate 0.27% among 330,000; call rule not given here;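 also: growth measured after seven days incubation then overnight dye step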
RN4220 kill: growth inhibition of S. aureus RN4220, primary screen, OD600. AID 1259311, 2017. 16 h. hit rate 0.33% among 330,000. inhibition, % (concentration not given with the values); in the data active = inhibition above about 85%
BH1578 lux ind: inducers of Vibrio cholerae quorum light production without autoinducers, primary screen, BH1578 luxS cqsA deficient, single point; V. cholerae BH1578 lux reporter, luminescence, 6 h; activation, % at 18.7 µM; hit rate 0.16% among 350,000; AID 588436, 2011; in the data active = activation mostly above about 9.7%, no sharp cut-off; inconclusive = no clear call, values can overlap the other calls; inactive = mostly below about 3.7%
Numbers stand for hits; 0 = inactive; ? = inconclusive; - = no result given. Shown are actives, neighbours in structure and some others; about 1.2% of the full set was active somewhere.

SMILES | PfHsp40 yeast | ugtP null kill | Mtb bLac sens | RN4220 kill | BH1578 lux ind
CCOC1OC(C(=O)O)=CC(c2ccc(Br)cc2)C1CCCO (stereo unspecified) | - | 0 | - | 0 | -
CC(=NNC(=O)COc1ccccc1)c1ccc(O)cc1 | - | 0 | - | 0 | -
Cc1ccc(OCCC(=O)OCC(=O)Nc2cc(S(=O)(=O)N(C)C)ccc2C)cc1 | 32 | 0 | 0 | 0 | 0
COc1ccc(N(C(=O)c2ccco2)S(=O)(=O)c2cccs2)cc1 | 0 | 0 | 0 | 0 | 0
Cc1ccc(-c2cc(C(=O)N3CCN(c4ccccc4O)CC3)c3ccccc3n2)o1 | 137 | 0 | 0 | 0 | 0
Cc1ncc(C[n+]2csc(CCOC(=O)CC34CC5CC(CC(C5)C3)C4)c2C)c(N)n1 | 0 | 0 | 0 | 0 | 0
O=C(O)c1cccc(-n2sc3ccccc3c2=O)c1 | 52.1 | - | 0 | - | 0
COc1ccc(CNC(=O)CC2C(=O)N(Cc3ccccc3)CC2Cc2ccccc2)cc1 (stereo unspecified) | - | 0 | - | 0 | -
Cc1cc(C(F)(F)F)c2c(=O)[nH]c(=O)n(Cc3ccccc3)c2n1 | 0 | 0 | 0 | 0 | -
COc1ccc(Nc2nc(N)c(C(=O)c3ccc(F)cc3)s2)cc1 | 34 | - | 0 | - | 0
CCCc1nc2c(=O)n(C)c(=O)nc-2n(C)n1 | 125.0 | 0 | - | 0 | 0
Cc1ccc(C)c(N2CCN(C(=O)c3ccc(CS(=O)Cc4cccc(Cl)c4)o3)CC2)c1 (stereo unspecified) | 0 | 98.4 | 0 | 0 | 0
O=C(CN1CCCCC1)Nc1cccc(Cl)c1 | 0 | 0 | 0 | 0 | 0
Cc1nc2ccccc2n1N=Cc1ccc([N+](=O)[O-])o1 | - | 100 | - | 101 | -
C#CC[N+](C)(C)CCCCCCCCCC | 0 | 93 | 0 | 0 | 0
COc1ccccc1C(=O)NC(CCSC)C(=O)NNC(=O)c1ccccc1O (stereo unspecified) | 98 | 0 | 0 | 0 | 0
Cc1ccn2c(NC3CCCCC3)c(-c3cccc(-c4cccc(Cl)c4)c3)nc2c1 | 132 | - | 0 | - | 0
COC(=O)C1=C(C(=O)OC)C2N(Cc3ccccc3)c3ccccc3[C@@]23CC(C(=O)OC)N(C(=O)c2cccs2)C3=N1 (stereo partly specified) | - | 0 | - | 0 | -
O=C(O)c1cccc2c1-c1ccccc1/C2=N\Nc1ccccc1 | - | - | 0 | - | 0
O=C1c2ccccc2C(=O)c2c1oc(C(F)(F)F)c2C(=O)c1ccccc1 | ? | 79 | 0 | 94 | 0
Cc1cc(=O)oc2cc(OC(C)C(=O)NCCCn3ccnc3)ccc12 (stereo unspecified) | 95 | 0 | 0 | 0 | 0
CCCOc1cccc(-c2cc(C(=O)NN=Cc3ccccn3)c3ccccc3n2)c1 | - | 0 | - | 0 | -
Cc1ccc(S(=O)(=O)Cc2ccc(C(=O)N3CCN(c4cccc(C)c4C)CC3)o2)cc1 | 40.5 | 0 | 0 | 0 | 0
O=C(Cc1nnc(NC(=O)c2ccccc2)s1)NN=Cc1cccc(O)c1 | - | 0 | - | 0 | -
Cc1ccc(-c2cc(-c3ccc(C)cc3O)[nH]n2)cc1 | 0 | 0 | 0 | 0 | 0
SMILES | PfHsp40 yeast | ugtP null kill | Mtb bLac sens | RN4220 kill | BH1578 lux ind
Cc1cc(NC(=S)Nc2ccc(C)c(Cl)c2)n[nH]1 | 57 | 0 | 0 | 0 | 0
Cc1nnc(SCC2=C(C(=O)O)N3C(=O)C(NC(=O)COc4ccccc4)C3SC2)s1 (stereo unspecified) | 0 | 101 | - | 100 | 0
O=C(NNc1c(Cl)cc(Cl)cc1Cl)c1cccc([N+](=O)[O-])c1 | 192 | 0 | 0 | 0 | 0
COc1ccc(C(=O)NN=C(CCC(=O)O)c2ccc(C(C)(C)C)cc2)cc1OC | - | 0 | - | 0 | -
COc1ccc(Nc2nc(-c3cccs3)nc3ccccc23)cc1 | 0 | 95 | 0 | 0 | 0
S=C(NCc1ccncc1)Nc1ccc(Cl)c(Cl)c1 | 0 | 0 | 0 | 0 | 0
C=CCSC1=NC(=Cc2ccc3c(c2)OCO3)C(=O)S1 | - | 0 | - | 0 | -
Cc1ccc(N(C(=O)Nc2ccccc2)C2=NCC(C)S2)cc1 (stereo unspecified) | 0 | 88 | 0 | 0 | 0
O=S(=O)(c1cccc(F)c1)N1CCN(c2ncnc3scc(-c4ccc(F)cc4)c23)CC1 | 0 | 99 | 0 | 97 | 0
CC1(C)SC2C(NC(=O)C(N)c3ccc(O)cc3)C(=O)N2C1C(=O)O (stereo unspecified) | - | 0 | - | 0 | -
O=C(COc1ccccc1)NC1C(=O)N2C(C(=O)O)=C(Cl)CSC12 (stereo unspecified) | 0 | 101 | 0 | 101 | 0
CC1CN(C(C)CO)C(=O)c2cccc(NC(=O)Cc3ccccc3)c2OC1CN(C)Cc1ccccc1 (stereo unspecified) | - | 0 | - | 0 | -
Cc1ccc(C(=O)NC(=S)Nc2ccc(N3CCOCC3)cc2)cc1C | 0 | 0 | 0 | 0 | 0
COc1ccc(C2C3C(=O)N(C(C)(C)C)C(=O)C3[C@]3(Cc4ccccc4)C(=O)N(c4ccc(C)cc4)C(=O)N23)cc1 (stereo partly specified) | - | 0 | - | 0 | -
Cc1ccc(O)c(C(=O)CC(=O)c2ccc(C(C)(C)C)cc2)c1 | 0 | 99.8 | 0 | 99.2 | 0
O=C(NCc1cccnc1)c1c(O)c2cccc3c2n(c1=O)CCC3 | 60 | 0 | 0 | 0 | 0
CCCCC(CN(N=O)C(Cc1ccccc1)CN(C)N=O)N(CCc1ccccc1)N=O (stereo unspecified) | - | 0 | - | 0 | -
COc1cc(N=Nc2ccc3ccccc3c2)ccc1O | 153 | 94 | 0 | 0 | 0
O=C(CSc1ccc(-c2ccccn2)nn1)N1CCCCC1 | 135 | - | 0 | - | 0
COC(=O)NC(Nc1sc2c(c1C(N)=O)CCCC2)(C(=O)OC)C(F)(F)F (stereo unspecified) | 0 | 0 | 0 | 0 | 17
CCOC(=O)Nc1cccc(Nc2ccccc2)c1 | 0 | 0 | 0 | 0 | 0
O=C(Nc1ccc(S(=O)(=O)N2CCCCC2)cc1)c1ccc(CN2CCc3ccccc3C2)cc1 | 0 | 0 | 0 | 0 | 17
CCCCOc1ccc(C(=O)OC2CC(C)N(C)CC2C)cc1 (stereo unspecified) | 0 | 98 | 0 | 0 | 0
COc1cc(C=NNC(N)=O)ccc1OC(=O)c1ccco1 | - | 0 | - | 0 | -
O=C1CC2c3c(cccc3CN1Cc1ccc(Br)cc1)CC(O)C2O (stereo unspecified) | - | 0 | - | 0 | -
CC1(C)SC2C(NC(=O)Cc3ccccc3)C(=O)N2C1C(=O)O (stereo unspecified) | - | 98.8 | - | 100.4 | -
CC(C)C(NC(=O)c1cccc(S(=O)(=O)N2CCCC2)c1)c1nc2ccccc2[nH]1 (stereo unspecified) | - | 0 | - | 0 | -
Cc1cc(C)c(OC2(c3ccccc3)OC(=O)c3ccccc32)c(C)c1 (stereo unspecified) | 0 | 85.4 | 0 | 0 | 0
O=C(Nc1ccccc1)c1ccc(CN2CCc3ccccc3C2)cc1 | 0 | 0 | 0 | 0 | 0
O=Cc1ccc2ccc3cccnc3c2n1 | 0 | 0 | 0 | 0 | 0
